Data from PubChem BioAssay AID1159580 (chemical genetic matrix, 2015).
The whole screen tested about 5,500 compounds, of which about 2,000 (36%) were called active. Another 18% or so got no clear call; they are omitted. Rule as the data show it: active = normalized growth mostly below about 0.91 (no sharp cut-off); inconclusive = no clear call, values can overlap the other calls; inactive = mostly above about 0.92. Some of the results follow.

Experiment: chemical genetic growth profiling, strain panel (AID 1159580);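 also: tested at 20 µM; growth read once vehicle control cultures reached saturation at 30 °C; 1 = growth at the plate median or of vehicle wells; lower values mean less growth of the strain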
Settings: growth OD

Measured: normalized growth

O=C(/C=C/C=C/c1ccc2c(c1)OCO2)N1CCCCC1
active: S. cerevisiae deletion strains, locus YKR001C, strain vps1, hits give low values 0.796 | S. cerevisiae deletion strains, locus YLR221C, strain rsa3, hits give low values 0.9 | S. cerevisiae deletion strains, locus YLR262C, strain YPT6 (second series), hits give low values 0.71 | S. cerevisiae deletion strains, locus YLR268W, strain sec22, hits give low values 0.807 | S. cerevisiae deletion strains, locus YLR320W, strain mms22, hits give low values 0.808 | S. cerevisiae deletion strains, locus YLR342W, strain FKS1 (second series), hits give low values 0.781 | S. cerevisiae deletion strains, locus YLR342W, strain FKS1, hits give low values 0.851 | S. cerevisiae deletion strains, locus YLR418C, strain cdc73, hits give low values 0.701 | S. cerevisiae deletion strains, locus YNL071W, strain lat1, hits give low values 0.674 | S. cerevisiae deletion strains, locus YNL307C, strain MCK1, hits give low values 0.729 | S. cerevisiae deletion strains, locus YOR184W, strain ser1, hits give low values 0.753 | S. cerevisiae deletion strains, locus YOR270C, strain vph1, hits give low values 0.633 | S. cerevisiae deletion strains, locus YPL051W, strain arl3, hits give low values 0.896 | S. cerevisiae deletion strains, locus YPR163C, strain tif3, hits give low values 0.856
inactive: S. cerevisiae deletion strains, locus YJR075W, strain HOC1, hits give low values 0.9 | S. cerevisiae deletion strains, locus YKL009W, strain mrt4, hits give low values 0.886 | S. cerevisiae deletion strains, locus YKL068W, hits give low values 0.966 | S. cerevisiae deletion strains, locus YKL085W, strain MDH1 (second series), hits give low values 0.953 | S. cerevisiae deletion strains, locus YKL085W, strain MDH1, hits give low values 0.953 | S. cerevisiae deletion strains, locus YKL160W, strain elf1, hits give low values 0.919 | S. cerevisiae deletion strains, locus YKL190W, strain CNB1, hits give low values 0.974 | S. cerevisiae deletion strains, locus YKR026C, strain gcn3, hits give low values 0.992 | S. cerevisiae deletion strains, locus YKR091W, strain srl3, hits give low values 0.977 | S. cerevisiae deletion strains, locus YLL001W, strain dnm1, hits give low values 0.935 | S. cerevisiae deletion strains, locus YLL026W, hits give low values 0.956 | S. cerevisiae deletion strains, locus YLL041C, strain sdh2, hits give low values 0.964 | S. cerevisiae deletion strains, locus YLR027C, strain aat2, hits give low values 0.945 | S. cerevisiae deletion strains, locus YLR039C, strain RIC1, hits give low values 0.72 | S. cerevisiae deletion strains, locus YLR058C, strain SHM2, hits give low values 0.968 | S. cerevisiae deletion strains, locus YLR102C, strain apc9, hits give low values 0.94 | S. cerevisiae deletion strains, locus YLR113W, strain HOG1, hits give low values 0.973 | S. cerevisiae deletion strains, locus YLR258W, strain gsy2, hits give low values 0.92 | S. cerevisiae deletion strains, locus YLR262C, strain YPT6, hits give low values 0.785 | S. cerevisiae deletion strains, locus YLR330W, strain CHS5, hits give low values 0.969 | S. cerevisiae deletion strains, locus YLR357W, strain rsc2, hits give low values 1.08 | S. cerevisiae deletion strains, locus YLR370C, strain arc18, hits give low values 0.952 | S. cerevisiae deletion strains, locus YLR371W, strain rom2, hits give low values 0.959 | S. cerevisiae deletion strains, locus YLR384C, strain iki3, hits give low values 0.976 | S. cerevisiae deletion strains, locus YML016C, strain PPZ1, hits give low values 0.961 | S. cerevisiae deletion strains, locus YML032C, strain rad52, hits give low values 0.914 | S. cerevisiae deletion strains, locus YML120C, strain ndi1, hits give low values 0.932 | S. cerevisiae deletion strains, locus YML124C, strain tub3, hits give low values 0.945 | S. cerevisiae deletion strains, locus YMR058W, strain fet3, hits give low values 0.93 | S. cerevisiae deletion strains, locus YMR078C, strain ctf18, hits give low values 0.932 | S. cerevisiae deletion strains, locus YMR125W, strain sto1, hits give low values 0.961 | S. cerevisiae deletion strains, locus YMR129W, hits give low values 0.959 | S. cerevisiae deletion strains, locus YMR205C, strain PFK2, hits give low values 0.892 | S. cerevisiae deletion strains, locus YMR223W, strain ubp8, hits give low values 0.91 | S. cerevisiae deletion strains, locus YMR231W, strain pep5, hits give low values 0.99 | S. cerevisiae deletion strains, locus YMR263W, strain SAP30, hits give low values 0.921 | S. cerevisiae deletion strains, locus YMR307W, strain GAS1, hits give low values 0.621 | S. cerevisiae deletion strains, locus YNL067W, strain RPL9B, hits give low values 0.907 | S. cerevisiae deletion strains, locus YNL128W, strain TEP1, hits give low values 0.991 | S. cerevisiae deletion strains, locus YNL153C, strain GIM3, hits give low values 0.953 | S. cerevisiae deletion strains, locus YNL183C, strain NPR1, hits give low values 0.95 | S. cerevisiae deletion strains, locus YNL209W, strain ssb2, hits give low values 0.949 | S. cerevisiae deletion strains, locus YNL233W, strain BNI4, hits give low values 0.89 | S. cerevisiae deletion strains, locus YNL248C, strain rpa49, hits give low values 0.94 | S. cerevisiae deletion strains, locus YNL250W, strain rad50, hits give low values 0.95 | S. cerevisiae deletion strains, locus YNL271C, strain bni1, hits give low values 0.933 | S. cerevisiae deletion strains, locus YNL298W, strain CLA4, hits give low values 0.92 | S. cerevisiae deletion strains, locus YNL322C, strain KRE1 (second series), hits give low values 0.965 | S. cerevisiae deletion strains, locus YNL322C, strain KRE1, hits give low values 0.981 | S. cerevisiae deletion strains, locus YNR049C, strain mso1, hits give low values 0.977 | S. cerevisiae deletion strains, locus YNR052C, strain pop2, hits give low values 0.963 | S. cerevisiae deletion strains, locus YOL006C, strain TOP1, hits give low values 0.598 | S. cerevisiae deletion strains, locus YOL012C, strain htz1 1.13 | S. cerevisiae deletion strains, locus YOL147C, strain pex11, hits give low values 0.951 | S. cerevisiae deletion strains, locus YOR001W, strain rrp6, hits give low values 0.956 | S. cerevisiae deletion strains, locus YOR061W, strain CKA2, hits give low values 0.979 | S. cerevisiae deletion strains, locus YOR069W, strain VPS5, hits give low values 0.98 | S. cerevisiae deletion strains, locus YOR070C, strain gyp1, hits give low values 0.935 | S. cerevisiae deletion strains, locus YOR080W, strain dia2, hits give low values 0.996 | S. cerevisiae deletion strains, locus YOR083W, strain WHI5, hits give low values 0.909 | S. cerevisiae deletion strains, locus YOR106W, strain vam3, hits give low values 0.925 | S. cerevisiae deletion strains, locus YOR136W, strain idh2, hits give low values 0.964 | S. cerevisiae deletion strains, locus YOR144C, strain elg1, hits give low values 0.948 | S. cerevisiae deletion strains, locus YOR231W, strain MKK1, hits give low values 0.982 | S. cerevisiae deletion strains, locus YOR265W, strain rbl2, hits give low values 0.961 | S. cerevisiae deletion strains, locus YOR290C, strain snf2, hits give low values 0.929 | S. cerevisiae deletion strains, locus YOR316C, strain cot1, hits give low values 0.946 | S. cerevisiae deletion strains, locus YPL055C, strain LGE1, hits give low values 0.827 | S. cerevisiae deletion strains, locus YPL078C, strain atp4, hits give low values 0.914 | S. cerevisiae deletion strains, locus YPL106C, strain sse1, hits give low values 0.92 | S. cerevisiae deletion strains, locus YPL240C, strain hsp82, hits give low values 0.946 | S. cerevisiae deletion strains, locus YPL241C, strain CIN2, hits give low values 0.969 | S. cerevisiae deletion strains, locus YPL256C, strain CLN2, hits give low values 0.914 | S. cerevisiae deletion strains, locus YPR119W, strain clb2, hits give low values 0.936 | S. cerevisiae deletion strains, locus YPR141C, strain kar3, hits give low values 0.946 | S. cerevisiae deletion strains, locus YPR167C, strain met16, hits give low values 0.948 | S. cerevisiae deletion strains, strain wtn01, hits give low values 0.9 | S. cerevisiae strains, strain wild type, hits give low values 0.948
